Measured values as given in PubChem BioAssay.
The list shows a part of the results. Unmarked numbers belong to inactive results. Activity calls are given as the source filed them. Rule as the data show it, unless noted: active = inhibition above about 14%; inactive = the rest.

What was measured:
[1] = tested on: HIV-1 integrase (multimerization); assay: stimulation of HIV-1 integrase oligomerization – biochemical, TR-FRET, counter-screen for LEDGF/p75 integration inhibitor project (AID 1053131; in the data active = activation above about 8.9%); settings: TR-FRET HIV-1 integrase multimerization, at 7.7 µM, active compounds read high
[2] = compounds disturbing TR-FRET signal readout – biochemical, HIV-1 IN multimerization, artefact control for LEDGF/p75-dependent integration inhibitor project, confirmation (AID 1053135;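 active = inhibition above the mean over all tested compounds plus 3 SD, which no compound reached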;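 also: 0% = integrase with antibodies and DMSO and 100% = antibodies without integrase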); settings: TR-FRET optical interference counterscreen, at 7.7 µM, active compounds read high
[3] = tested on: HIV-1 integrase / human LEDGF/p75 complex; assay: blockers of LEDGF/p75-dependent integrase activity – biochemical, TR-FRET, confirmation (AID 1053136); settings: TR-FRET LEDGF/p75-dependent HIV-1 integration, at 3.7 µM, active compounds read high

**Q.** Which activation [1] does the source give for `CN(CC(=O)Nc1ccc(S(=O)(=O)N2CCCC2)cc1)Cc1ccc(Cl)c(Cl)c1` here?
**A.** The activation was 3.77%.

**Q.** And the inhibition [2]?
**A.** The inhibition was -13.1%.

**Q.** What about the inhibition [3] of the same compound?
**A.** Its inhibition is 5.4%.

**Q.** Which activation [1] does the source give for `CCc1cc2c(SCC(=O)Nc3ncc(Cl)c(C)c3Cl)ncnc2s1` here?
**A.** Its activation is -0.15%.

**Q.** What about the inhibition [2] of the same compound?
**A.** The inhibition was 0.78%.

**Q.** What about the inhibition [3] of the same compound?
**A.** The inhibition was 0.88%.

**Q.** What does the source list for `CN(C)/C=C/C(=O)c1cnc2sccn2c1=O`?
**A.** activation [1]: 0.96%; inhibition [2]: -3.51%; inhibition [3]: 1.19%

**Q.** Which activation [1] does the source give for `COc1ccc(NC(=O)C(NC(C)=O)C(=O)NCc2ccccc2Cl)cc1` (stereo not given) here?
**A.** The activation was -0.36%.

**Q.** What about the inhibition [2] of the same compound?
**A.** The inhibition was 1.86%.

**Q.** What about the inhibition [3] of the same compound?
**A.** Its inhibition is 2.33%.

**Q.** Which activation [1] does the source give for `Cc1cc(=O)oc2c3c(cc(OCC(=O)N[C@H](C(=O)O)c4ccccc4)c12)OC(C)(C)CC3` here?
**A.** The activation was -0.04%.

**Q.** And the inhibition [2]?
**A.** Its inhibition is 0.3%.

**Q.** What about the inhibition [3] of the same compound?
**A.** Its inhibition is -1.12%.

**Q.** With `Cc1ccc(C(=O)NC(=S)Nc2ccc3[nH]c(=O)[nH]c3c2)cc1C` as the compound, how does the activation [1] read?
**A.** The activation was -3.75%.

**Q.** And the inhibition [2]?
**A.** The inhibition was 19%.

**Q.** What about the inhibition [3] of the same compound?
**A.** Its inhibition is 14.8% (active).

**Q.** Which activation [1] does the source give for `CCOC(=O)c1ccc(NC(=O)CSc2ncccn2)cc1` here?
**A.** The activation was -0.25%.

**Q.** What about the inhibition [2] of the same compound?
**A.** Its inhibition is 1.28%.

**Q.** What about the inhibition [3] of the same compound?
**A.** Its inhibition is -6.96%.

**Q.** For `Cc1ccc(-c2nn(-c3ccccc3)cc2/C=C2\SC(=S)N(CCCCCC(=O)O)C2=O)o1`, which activation [1] is on record?
**A.** Its activation is 97.9% (active).

**Q.** What about the inhibition [2] of the same compound?
**A.** The inhibition was -492%.

**Q.** And the inhibition [3]?
**A.** The inhibition was 41.5% (active).

**Q.** For `Cc1ccc(/C=C/C(=O)Nc2ccc([N+](=O)[O-])c(NC(=O)/C=C/c3ccc(C)o3)c2)o1`, which activation [1] is on record?
**A.** The activation was 14.2% (active).

**Q.** And the inhibition [2]?
**A.** Its inhibition is -71.7%.

**Q.** What about the inhibition [3] of the same compound?
**A.** The inhibition was 41.9% (active).

**Q.** Which results are given for `O=C(Nc1nnc(-c2ccco2)o1)c1ccc(S(=O)(=O)N2CCOCC2)cc1`?
**A.** activation [1]: 0.8%; inhibition [2]: -4.01%; inhibition [3]: -5.04%
